Experimental data published in PubChem BioAssay (NCI).
About 83,000 compounds went through this panel and 20% of them were active in at least one assay; those are over-represented in the sample as a whole.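 The endpoint reported here, percent growth, reads 100 for growth as untreated, 0 for no net growth and -100 for all cells dead.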 A number with no mark means an inactive call. Active and inactive are the calls of the source. The calls were made as follows: active = growth percent below 10; inactive = the rest.

Tested on: HL-60(TB) leukemia
Assay: NCI-60 one-dose screen, 48 h (100 = growth as untreated, 0 = no growth, -100 = all killed)
Conditions: 10 µM unless noted

SMILES	growth
FC(F)(F)c1ccc(Cn2cc(CSc3nc4ccccc4s3)nn2)cc1	97.9%
CCCCCn1c(C)cc(/C=C\c2ccc3cc(C)ccc3[n+]2C)c1C	-6.41% (active)
CCCCCCCCCCCCCCCC(=O)O[C@@H]1[C@@H](O)[C@@H](O)C([C@H](NC(=O)[C@@H]2C[C@@H](CCC)CN2C)[C@H](C)Cl)O[C@@H]1SC (some centres undefined)	98.6%
COc1c(O[C@@H]2OC(CO)[C@H](O)[C@H](O)C2O)cc2oc3cc(O)c(CC=C(C)C)c(O)c3c(=O)c2c1CC=C(C)C (some centres undefined)	94.4%
COC(=O)c1ccc2[nH]c(O)c(C(=Nc3ccc(N(C)C(=O)CN4CCN(C)CC4)cc3)c3cccc(OC)c3)c2c1	-35.9% (active)
COc1cc2c(cc1OCCCOC1=C=C=C(c3ccc4c(c3)c3cc(-c5ccc(OCCCOc6cc7c(cc6OC)C(=O)N6CCC[C@H]6C=N7)cc5)ccc3n4S(=O)(=O)c3ccc(C)cc3)C=C1)N=C[C@@H]1CCCN1C2=O	10.5%
COc1cc(Cl)cc(-c2nn(-c3cccc(NC(=O)c4ccc(Cl)c(Cl)c4)c3)cc2-c2ccncc2)c1	94.1%
O=C1c2ccccc2C(=O)c2sc(Nc3ccc(Cl)cc3)nc21	-10.8% (active)
O=c1c2cc(F)ccc2sc2c(NCCCN3CCCC3)nc3ccccc3c12	13.9%
C=CCCCCCCCCCOC(C)=O	120%
N#CSCc1ccc(CSC#N)c(Cl)c1	23%
Clc1ccc(/C=C/c2ccccn2)c(Cl)c1	86%
O=C(NC1CCN(Cc2ccccc2)CC1)c1cc(C(=O)NC2CCN(Cc3ccccc3)CC2)cc(C(=O)NC2CCN(Cc3ccccc3)CC2)c1	64.3%
Cc1ccc(-c2cc3nc(-c4ccccc4)nc(C(Cl)Cl)n3n2)cc1	12.6%
Cc1ccc(Nc2ncnc3c2sc2ncccc23)cc1	71.2%
O=C(c1ccc(OCCN2CCCCC2)cc1)c1c(-c2ccc(O)cc2)sc2cc(O)ccc12	76.8%
C[C@@H]1CCCCCCCCC[C@H](O)C(=O)C[C@@H](SC[C@@H](O)C(=O)O)C(=O)O1	86.8%
Cc1ccc(C(=O)C2=C(O)C(=O)N(Cc3cccnc3)C2c2ccccc2F)o1 (centres undefined)	99.7%
CCCCCCC(=O)C(C)C	101%
C=C(OC(C)=O)c1ccccc1	72.9%
CCN(CC)CCSc1ncnc2c1cnn2-c1ccc(S(N)(=O)=O)cc1	72.4%
CCOC(=O)c1cc2c(n1Cc1cc(OC)c(OC)c(OC)c1)-c1oncc1CCC2	-8.69% (active)
CS(=O)(=O)N(c1cc(-c2ccc3ncnc(Nc4cccc(Cl)c4)c3c2)cnc1Cl)S(C)(=O)=O	8.46% (active)
CC[N+]1(CC)CC[N+]2(CCCC(C)CC2)CC1 (centres undefined)	101%
